The values that follow come from ChEMBL document CHEMBL4296182, “CO-ADD screening of NIH NCI Diversity Set V”.

Assay [1] deals with Staphylococcus aureus. The assay can be described thus: Antibacterial activity against Staphylococcus aureus MRSA ATCC 43300 (CO-ADD:GP_020); MIC in CAMBH media using NBS plates, by Resazurin F(560/590). In kind it is functional. The conditions noted are these: Concentration 20 uM, ASSAY_TEST Inhibition of Bacterial Growth, detection method Resazurin, Fluorescence (ex560/em590), MEDIA CAMHB, plate type 384well, CORNING #3640, time 18 hr.

Assay [2] has as its system Acinetobacter baumannii. Briefly: Antibacterial activity against Acinetobacter baumannii ATCC 19606 (CO-ADD:GN_034); MIC in CAMBH media using NBS plates, by Resazurin F(560/590). The conditions noted are these: Concentration 20 uM, ASSAY_TEST Inhibition of Bacterial Growth, detection method Resazurin, Fluorescence (ex560/em590), MEDIA CAMHB, plate type 384well, CORNING #3640, time 18 hr. In kind it is functional.

The test system of assay [3] is Escherichia coli. The assay can be described thus: Antibacterial activity against Escherichia coli ATCC 25922 (CO-ADD:GN_001); MIC in CAMBH media using NBS plates, by Resazurin F(560/590). In kind it is functional. The conditions noted are these: Concentration 20 uM, ASSAY_TEST Inhibition of Bacterial Growth, detection method Resazurin, Fluorescence (ex560/em590), MEDIA CAMHB, plate type 384well, CORNING #3640, time 18 hr. (Resazurin is reduced to fluorescent resorufin, in cell work by metabolically active cells.)

For assay [4], the system named is Klebsiella pneumoniae. The conditions noted are these: Concentration 20 uM; ASSAY_TEST Inhibition of Bacterial Growth; detection method Absorption (OD600); MEDIA CAMHB; plate type 384well; NBS; CORNING #3640; time 18 hr.
For assay [5], the system named is Candida albicans. The conditions noted are these: 20 µM.
Assay [6] deals with Cryptococcus neoformans. The conditions noted are these: Concentration 20 uM; ASSAY_TEST Inhibition of Fungal Growth; detection method Resazurin; Absorption (OD600-OD570); plate type 384well; NBS; CORNING #3640.

Molecules are shown by their SMILES. For part of these data: Results with a measured potency or affinity are listed apart.

The term Inhibition denotes the change of the read-out against control, counted positive when it falls. `O=c1c(O)cccc2cc(O)c(O)c(O)c12` [PURPUROGALLIN]: the Inhibition in assay [1] was -28.9%; in assay [2], 1.69%; in assay [3], 13.14%; in assay [4], 21.3%; in assay [5] it was 53.6%; in assay [6], -25.98%.
On to `Cc1cc2c3ccccc3ncn2n1`, for which the Inhibition in assay [1] is 14.33%; in assay [2], -9.67%; in assay [3] it was 5.54%; in assay [4] it was 9.54%; in assay [5], 5.02%; in assay [6], -5.91%.
On to `Clc1nc2nc3n(c2nc1Cl)CCC3`, for which the Inhibition in assay [1] is 9.08%; in assay [2], 6.51%; in assay [3] it was 0.57%; in assay [4] it was 2.17%; in assay [5] it was 3.01%; in assay [6], -9.39%.
For the molecule `Cn1c(=O)c2c(nc(N3CCCCC3)n2C)n(C)c1=O`, the Inhibition is 9.93% in assay [1]; 4.85% in assay [2]; 2.17% in assay [3]; 8.3% in assay [4]; 4.05% in assay [5]; -7.82% in assay [6].
In the case of `Clc1cc2c(nn1)Nc1ccccc1S2`, the Inhibition in assay [1] is -2.08%; in assay [2], 9.37%; in assay [3], 10.31%; in assay [4], 10.14%; in assay [5], 0.32%; in assay [6] it was -16.64%.
Regarding `Oc1ncc(I)cc1I`, the Inhibition in assay [1] was found to be 37.5%; in assay [2] it was 6.08%; in assay [3] it was 2.67%; in assay [4], 22.74%; in assay [5], 4.4%; in assay [6], 23.72%.
As to `Cc1nc2ccc(Cl)cn2c1[N+](=O)[O-]`, the Inhibition in assay [1] was 1.58%; in assay [2] it was 13.48%; in assay [3] it was -8.75%; in assay [4], 13.85%; in assay [5] it was 5.38%; in assay [6] it was -3.42%.
As for `CC1(C)CC(=O)C(CC(=O)c2ccccc2)=C(NNC(=N)N)C1`, the Inhibition in assay [1] was 1.47%; in assay [2] it was 8.18%; in assay [3] it was 4.18%; in assay [4], -0.42%; in assay [5], 5.62%; in assay [6] it was -4.09%.
Consider `CC(=O)Nc1ccc(OCCOc2ccc([N+](=O)[O-])cc2)cc1`, for which the Inhibition in assay [1] was 16.53%; in assay [2], 7.01%; in assay [3] it was 2.93%; in assay [4], 10.72%; in assay [5], -1.95%; in assay [6], -16.57%.
`O=C(Nc1ccc(Oc2ccc(NC(=O)Nc3ccccc3Cl)cc2)cc1)Nc1ccccc1Cl`: the Inhibition in assay [1] was 19.6%; in assay [2] it was -10.42%; in assay [3], 14.43%; in assay [4], 12.03%; in assay [5] it was 16%; in assay [6], 6.13%.
Regarding `CNC(=O)Nc1ccc(S(N)(=O)=O)cc1`, the Inhibition in assay [1] is -4.03%; in assay [2], 14.32%; in assay [3], -4.85%; in assay [4], 19.46%; in assay [5], 3.31%; in assay [6], 0.61%.
For `Cc1ccc(NC(=O)Nc2ccccc2C(N)=O)cc1`, the Inhibition in assay [1] is -6.86%; in assay [2], -15.18%; in assay [3] it was 6.22%; in assay [4] it was 4.47%; in assay [5], 1.66%; in assay [6], -13.76%.
`CC(=O)c1cc(O)c2ccccc2c1O`: the Inhibition was 4.01% in assay [1]; -14.11% in assay [2]; 0.42% in assay [3]; 7.57% in assay [4]; 24.1% in assay [5]; 6.09% in assay [6].
Regarding `CCCSc1nc2c(c(=O)n(C)c(=O)n2C)n1C`, the Inhibition in assay [1] is 3.15%; in assay [2], -8.65%; in assay [3], 0.8%; in assay [4] it was 7.42%; in assay [5], 2.63%; in assay [6] it was -7.02%.
On to `O=S1(=O)CCC(N(/N=C/c2ccco2)c2ccccc2)C1` (stereo unspecified), for which the Inhibition in assay [1] is 6.29%; in assay [2], -4.36%; in assay [3] it was -3.36%; in assay [4], 6.93%; in assay [5], -2.37%; in assay [6], -1.06%.
In the case of `COc1c(C=O)c2c(c(OC)c1OC)-c1ccc(OC)c(=O)cc1[C@@H](NC(C)=O)CC2`, the Inhibition in assay [1] was -5.44%; in assay [2], -11.93%; in assay [3], 15.89%; in assay [4], 9.96%; in assay [5], 0.57%; in assay [6], -7.77%.
In the case of `c1ccc(/N=N/N2CCOCC2)cc1`, the Inhibition in assay [1] was 10.43%; in assay [2], -20.45%; in assay [3], 2.82%; in assay [4], 4.01%; in assay [5], 17.7%; in assay [6], -10.19%.
`CCOc1ccc(NC(=O)N(O)C2(C#N)CCCCC2)cc1`: the Inhibition in assay [1] was 13.16%; in assay [2] it was 8.44%; in assay [3], 2.02%; in assay [4] it was 18.05%; in assay [5], 5.54%; in assay [6], -2.32%.
In the case of `CC(=O)CC(=O)Nc1ccc2ccccc2c1`, the Inhibition in assay [1] was -8%; in assay [2], 10.6%; in assay [3] it was 5.41%; in assay [4] it was 9.32%; in assay [5], 7.43%; in assay [6], -13.72%.
Turning to `NC(=O)c1ccccc1NC(=O)c1ccccc1Cl`, the Inhibition was -3.45% in assay [1]; -12.19% in assay [2]; 7.56% in assay [3]; 6.89% in assay [4]; 2.67% in assay [5]; -15.77% in assay [6].
As to `Cc1ccc2c(c1)C(=C(C#N)C#N)CCN2`, the Inhibition is 5.58% in assay [1]; 12.47% in assay [2]; 3.17% in assay [3]; 22.07% in assay [4]; 3.21% in assay [5]; -7.98% in assay [6].
Regarding `CC1=C(c2ccccc2)C=NNCC1=O`, the Inhibition in assay [1] was 7.06%; in assay [2], -11.86%; in assay [3], 19.62%; in assay [4], 15.54%; in assay [5], 3.87%; in assay [6], -8.22%.
As for `Cc1ccc(-n2nnnc2-c2cccnc2)cc1`, the Inhibition in assay [1] is 21.74%; in assay [2], -2.15%; in assay [3] it was 12.35%; in assay [4], 4.8%; in assay [5], -0.65%; in assay [6], -9.13%.
For the molecule `CC1(CN2CCCC2)CCC(NC(=O)C(c2ccccc2)c2ccccc2)C(C)(C)O1` (stereo unspecified), the Inhibition in assay [1] is 23.4%; in assay [2], 6.65%; in assay [3], 12.21%; in assay [4], 18.43%; in assay [5], 0.1%; in assay [6] it was -5.78%.
As for `COc1cccc2c1C(CO)N1C(C#N)C3CC(C(=O)O)C(C1C2)N3C` (stereo unspecified), the Inhibition in assay [1] is 14.9%; in assay [2], -10.77%; in assay [3], -1.99%; in assay [4], 21.32%; in assay [5], 4.33%; in assay [6] it was -4.3%.
As to `COc1cc(NC(C)=O)c2ncccc2c1NC(C)=O`, the Inhibition in assay [1] was 3.21%; in assay [2] it was 8.89%; in assay [3], -13.22%; in assay [4], 18.39%; in assay [5] it was 5.47%; in assay [6], 12.48%.
